# Assay outcomes (PubChem)
# In the library only some 5.8% were active in any assay of this set; here they are far more common.
# RORg inh: blocks mouse ROR gamma transcriptional activity; Drosophila S2 Gal4-RORgamma UAS-luciferase reporter, 20 h; Potency, µM (series often up to 53.6 µM), for inactives: top-dose activity change, negative = inhibition, most hits filed as inhibitors; 5.4% of 310,000 active; P51450; note: potency is the fitted concentration of half-maximal effect; % is set by controls: 0 for no effect and ±100 for the full control effect; nearly all actives have a fitted effect of over 60% in size
#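 Read-out: Photinus luciferase luminescence; inhibitors lower reporter signal. Insect Schneider cells with Gal4-ROR gamma fusion under metallothionein promoter, UAS reporter; 700 uM final copper sulfate induction, 20 hr, ambient temperature.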
# uPA surface inh: cell surface uPA generation inhibition | 0.31% of 330,000 active | Potency, µM (highest dose often 38.3 µM), for inactives: top-dose activity change, negative = inhibition, hits mostly inhibitors | cell surface uPA generation assay, qHTS; active = well fitted inhibition curve with a large enough effect; inconclusive = small, poorly fitted or top-dose-only effect; inactive = no such curve, though single readings can be large or run the other way; tested in mouse RAW 264.7 cells; note: potency is the fitted concentration of half-maximal effect; % is set by controls: 0 for no effect and ±100 for the full control effect; nearly all actives have a fitted effect of over 55% in size
# TRPV1 ag: agonists of human vanilloid receptor 1 (TRPV1); activation, % at 8.33 µM; 0.19% of 320,000 active; TRPV1-expressing cells, Fluo-8 calcium influx, agonist mode; AID 540275; Q8NER1; in the data active = activation above about 80%; inconclusive = between about 30% and that limit; note: 0% is about no effect
# Target sequence (Q8NER1 whole entry, looked up): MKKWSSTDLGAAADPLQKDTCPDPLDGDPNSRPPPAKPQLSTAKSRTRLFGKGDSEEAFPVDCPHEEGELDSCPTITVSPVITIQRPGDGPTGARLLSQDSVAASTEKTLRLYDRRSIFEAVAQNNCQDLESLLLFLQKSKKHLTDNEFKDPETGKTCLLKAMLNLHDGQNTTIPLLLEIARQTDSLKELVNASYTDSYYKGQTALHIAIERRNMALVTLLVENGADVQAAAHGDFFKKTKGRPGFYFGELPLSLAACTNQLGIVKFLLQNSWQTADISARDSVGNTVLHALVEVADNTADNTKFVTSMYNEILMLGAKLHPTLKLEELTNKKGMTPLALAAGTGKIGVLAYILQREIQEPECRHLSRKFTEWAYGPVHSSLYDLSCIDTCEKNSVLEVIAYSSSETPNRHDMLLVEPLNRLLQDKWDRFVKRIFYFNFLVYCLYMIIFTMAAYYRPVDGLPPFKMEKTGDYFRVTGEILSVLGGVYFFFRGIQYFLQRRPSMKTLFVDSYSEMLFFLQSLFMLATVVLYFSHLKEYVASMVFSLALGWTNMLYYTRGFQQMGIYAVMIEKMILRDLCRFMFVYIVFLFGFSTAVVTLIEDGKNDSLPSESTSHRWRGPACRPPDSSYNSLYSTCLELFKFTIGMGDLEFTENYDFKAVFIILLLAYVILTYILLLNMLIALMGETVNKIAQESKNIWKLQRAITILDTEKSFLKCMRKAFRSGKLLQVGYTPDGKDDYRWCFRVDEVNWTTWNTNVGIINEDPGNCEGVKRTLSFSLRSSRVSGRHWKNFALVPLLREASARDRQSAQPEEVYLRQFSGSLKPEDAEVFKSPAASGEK
#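 Fluo-8 calcium influx in TRPV1-expressing cells, kinetic read (ex 480/em 520 nm). Compound added and read 3 min for agonist activity, followed by capsaicin at EC20 final and 2 min further read for enhancement.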
# VP16 counter: inhibits Gal4-VP16 luciferase reporter, ROR gamma counter-screen. Drosophila S2 Gal4-VP16 UAS-luciferase, luminescence, 20 h. Potency, µM (highest dose often 53.6 µM), for inactives: at the top dose activity, negative = inhibition, actives largely listed as inhibitors. 3.5% of 310,000 active. AID 2546;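 note: Gal4-VP16 expression switched on by copper sulfate through the metallothionein promoter; potency is the fitted concentration of half-maximal effect; % is set by controls: 0 for no effect and ±100 for the full control effect; nearly all actives have a fitted effect of over 50% in size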
# TRPV1 potentiator: human TRPV1 potentiation; 0.02% of 320,000 active; potentiation, % at 8.33 µM; TRPV1-expressing cells, Fluo-8 calcium influx, capsaicin EC20 potentiation; in the data active = potentiation above about 80%; inconclusive = between about 30% and that limit; note: 0% is about no effect
#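 Fluo-8 calcium influx in TRPV1-expressing cells, kinetic read (ex 480/em 520 nm). Compound added and read 3 min for agonist activity, followed by capsaicin at EC20 final and 2 min further read for enhancement.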
# The depositor's hits bear a star; ? = inconclusive; · = no result shown; [ ] = another dose, or the depositor's remark. Unless noted, calls come from the whole dose curve; as a rule, active = well fitted curve in the direction sought with a large enough effect; inconclusive = small, poorly fitted or top-dose-only effect, or another doubt; inactive = no such curve, though single readings can be large; an effect the other way counts as inactive or inconclusive.
SMILES,RORg inh,uPA surface inh,TRPV1 ag,VP16 counter,TRPV1 potentiator
CCCCCCCc1nc2nc(C)c(Br)c(=O)n2[nH]1,30%,3%,-1,-11%,13
COc1ccc(S(=O)(=O)N2CCC(C(=O)Oc3cccc(C)c3)CC2)cc1OC,13%,1%,3,7%,12
COc1cc(/C=N/NC(=S)NC2CC3CCC2C3)ccc1O (stereo not drawn),2µM*,-23%,-1,5µM*,24
O=C(Nc1nc(-c2ccccn2)cs1)c1ccco1,7.1µM*,-11%,2,0%,5
O=C(NC1=NCCS1)c1sc2cc(Cl)cc(Cl)c2c1Cl,6.3µM*,12%,-1,?,2
CC(C)C[C@H](NC(=O)[C@H](CC(C)C)NC(=O)[C@@H](Cc1c[nH]c2ccccc12)NC(=O)[C@H](Cc1ccccc1)NC(=O)[C@@H](Cc1c[nH]c2ccccc12)NC(=O)[C@H](CCC(N)=O)NC(=O)[C@H](CCC(N)=O)NC(=O)[C@@H]1CCCN1C(=O)[C@H](CCCCN)NC(=O)[C@@H]1CCCN1C(=O)[C@@H](CCCNC(=N)N)NC(=O)[C@@H]1CCCN1C(=O)CNC(=O)[C@H](CC(C)C)NC(=O)[C@H](CC(C)C)NC(=O)[C@H](Cc1ccc(O)cc1)NC(=O)CNC(=O)[C@H](C)NC(=O)[C@H](CO)NC(=O)[C@H](CC(N)=O)NC(=O)[C@H](CC(C)C)NC(=O)[C@@H](NC(=O)[C@H](Cc1c[nH]c2ccccc12)NC(=O)CN)[C@@H](C)O)C(N)=O,9%,·,·,-9%,·
COc1ccc(/C=N/Nc2nc(C(=O)O)cs2)cc1,3.5µM*,3%,0,5µM*,-32
O=C(NCc1nc2ccccc2[nH]1)c1cccc(S(=O)(=O)N2CCOCC2)c1,19%,·,5,-2%,30
CC(=O)N1C2(C=CC1(C)C(=O)NCc1ccccn1)CCCCC2 (stereo not drawn),11µM*,·,·,?,·
C/C(=N\NC(=O)CCCCCNC(=O)c1ccccc1)c1ccccc1O,5µM*,-1%,0,10µM*,0
CCCCCN1CSC(=S)N(Cc2ccccc2)C1,10µM*,-8%,9,18µM*,-4
O=C(CNC(=O)c1ccc(Br)o1)NNC(=O)c1ccccc1,·,19%,-1,·,20
COC(=O)c1ccc(NC(=O)COC(=O)C2=NN(c3ccccc3)C(=O)CC2)cc1,·,12%,0,·,2
O=C(NCC1CC1)Nc1cccc(Cl)c1,14%,-2%,22,-12%,-1
Cc1cc(C)cc(NC(=O)CSc2nnc(Cc3cccn3C)n2-c2ccc(F)cc2)c1,?,7%,-8,11µM*,12
Cc1cc(C)nc(SCC(=O)Nc2nc(-c3ccccc3)c(-c3ccccc3)o2)n1,11µM*,-2%,3,20µM*,26
CC(C)(C)C(=O)Nc1nnc(-c2ccccc2)c(-c2ccccc2)n1,15%,11%,16,-6%,-7
CC(C)CCn1c(=S)[nH]c2ncccc2c1=O,5µM*,-7%,1,-28%,-7
CCOC(=O)NC(=S)Nc1ccc(C(C)(C)C)cc1Br,3.5µM*,-9%,26,10µM*,-3
CCOC(=O)c1n[nH]c2ccccc12,23%,3%,-4,3%,0
COc1cc(C)c(S(=O)(=O)NCc2cccs2)cc1C,?,-1%,-1,?,15
C/C(CC1CC2=C(CC1(C)C)C(C)(C)CCC2)=N\NC(N)=S (stereo not drawn),2µM*,-8%,19,3.2µM*,-4
CCNC(=O)NC(=O)C(C)OC(=O)CCCSc1nc2ccccc2s1 (stereo not drawn),?,5%,4,4.5µM*,-4
COC(=O)c1ccc(NC(=O)Cn2nnc(-c3cccs3)n2)cc1,18%,8%,1,3%,7
COCCCNC(=S)Nc1c(C)cc(C)cc1C,11µM*,-1%,-2,?,-5
SMILES,RORg inh,uPA surface inh,TRPV1 ag,VP16 counter,TRPV1 potentiator
CN(C)CCNc1ncnc2c1sc1nc(-c3ccccc3)c3c(c12)CCCC3,?,1%,8,2.8µM*,5
COc1ccc(-c2oc3ncnc(NCCN4CCOCC4)c3c2-c2ccc(OC)cc2)cc1,-14%,1%,15,-2%,16
O=C(O)CCCCCN1C(=O)CSC1=S,5µM*,-9%,-2,-16%,1
Cc1ccc(S(=O)(=O)NC(C)(C)CSc2ccccn2)cc1,22%,-1%,15,4%,-4
Cc1cc(-n2[nH]c(C)c(C)c2=O)nc(-c2ccccc2O)n1,11µM*,-10%,7,?,-7
COc1ccc(-c2cc(C(=O)N/N=C(\C)c3cccnc3)c3ccccc3n2)cc1,-43%,8.9µM*,0,-22%,12
CCCn1c(-c2ccc(F)cc2)nc2c(NCCN(C)C)nc(C)nc21,-17%,·,·,5%,·
CCCCOc1ccc(C(=O)C(CN2CCOCC2)c2ccccc2)cc1 (stereo not drawn),?,-13%,17,?,-12
CCOC(=O)c1sc(N/N=C/c2ccccc2)nc1C,?,3%,3,?,4
CCc1ccc(NC(=O)COc2ccc(/C=C(/C#N)c3nc4ccccc4[nH]3)cc2OC)cc1,2.8µM*,2%,2,3.2µM*,-11
COc1ccc(CNC(=S)Nc2cccc(Cl)c2)cc1,·,8%,·,·,·
O=C(CN(C(=O)C1CSC(=O)C1)c1cccc(F)c1)NCc1ccc2c(c1)OCO2 (stereo not drawn),20%,7%,0,-2%,4
COc1ccc(CNC(=O)C2CCN(S(=O)(=O)c3cccc4nsnc34)CC2)cc1,4%,4%,2,-5%,-3
Cc1ccc(Oc2nc(CN3CCOCC3)nc3sc4c(c23)CCC(C)C4)cc1C (stereo not drawn),7.9µM*,-1%,?,11µM*,-3
CCOc1ccc2nc(NC(=O)CSc3cn[nH]n3)sc2c1,-1%,·,1,-11%,-5
O=C(CSc1ccccn1)N/N=C/C=C/c1ccccc1,?,?,19,16µM*,-15
COc1ccc(S(=O)(=O)N2CCN(C(=O)c3cc(-c4ccc(Br)cc4)n[nH]3)CC2)cc1OC,?,-16%,-7,13µM*,9
COc1ccc(NC(=O)Nc2ccon2)c(OC)c1,4%,13%,-3,-18%,8
c1ccsc1,-5%,·,·,-7%,·
COc1ccc2c(c1)CCC/C2=N/OC(=O)c1ccccc1OC,4%,-7%,8,2%,5
COCCN(C(=S)Nc1ccc(C)c(C)c1)C(C)c1ccco1 (stereo not drawn),4.5µM*,-6%,4,?,0
CN(CC1CCCO1)S(=O)(=O)c1ccc(C(=O)Nc2ccccc2F)cc1 (stereo not drawn),·,2%,·,·,·
CC(C)N(C(=S)NC1CCCCC1)c1ccccc1,11µM*,·,5,?,-12
O=C(NNc1cc(N2CCOCC2)nc(N2CCOCC2)n1)c1ccc(Cl)c(Cl)c1,14µM*,2%,7,?,-3
COc1cc2c(cc1OC)CN(c1ccc([N+](=O)[O-])cc1C#N)CC2,16%,-4%,5,22%,0
COc1ccc(-n2nc3c(N4CCC(C(=O)NCc5cccc(C)c5)CC4)nnc(C)c3c2C)cc1,?,?,?,20µM*,-9
COc1ccc(-c2ccccc2C2C3C=CCCC3(C)C(=O)N2Cc2ccccc2)cc1 (stereo not drawn),?,·,·,-12%,·
Cc1ccc(S(=O)(=O)Nc2ncc(C(F)(F)F)cc2Cl)cc1,?,4%,2,-9%,6
